Rows were chosen to be rich in hits. Some 1.5% of all compounds tested hit in one or more screens of this group.
EBV gp42 block = blocks Epstein-Barr virus glycoprotein 42 binding; Q1HVG2; inhibition, % (tested at 21.74 µM); Fluorescence polarization binding assay, mP read-out; actives 0.42% (n = 220,000); in the data active means inhibition above about 50%
eLon inh = inhibits E. coli Lon protease | P0A9M0 | purified E. coli Lon protease, fluorescence polarization | inhibition, % at 7.94 µM | actives 0.42% (n = 360,000); in the data active means inhibition above about 13%, passing the limit was not always enough;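 further: 0% = enzyme with probe and DMSO and 100% = no enzyme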
GLD-1 TGE inh = GLD-1-TGE RNA interaction inhibition (C. elegans); Q17339; purified GLD-1 + fluorescein TGE RNA, fluorescence polarization; inhibition, % at 5.96 µM; actives 0.44% (n = 320,000); AID 2280;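 active means percent inhibition above a per-plate cutoff, the plate mean of test compounds plus 3 SD, cut at about 30% in these data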;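 further: 0% = DMSO wells with GLD-1 and probe and 100% = wells lacking GLD-1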
MEX-5 binding = C. elegans MEX-5 TCR-2 RNA binding activity | activity score (negative = inhibition of binding), % at 10 µM | Q9XUB2 | MEX-5/FITC-TCR2 RNA binding, fluorescence polarization; stronger effect = lower value | AID 1832 | actives 0.38% (n = 300,000);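 active means inhibition past about -25% in most replicates, and total fluorescence under double the plate's negative control median, limit read from the data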;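 further: 0% = DMSO and -100% = 5 µM competing unlabeled TCR2 RNA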
MCL1-BIM inh = MCL1-BIM-BH3 interaction inhibition (human); GST-MCL1 / FITC-Bim-BH3 fluorescence polarization; inhibition, % at 10.9 µM; actives 0.68% (n = 320,000);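 active means inhibition above the mean inhibition of all tested compounds plus 3 SD, set per campaign, cut at about 40% in these data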;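 further: 0% = DMSO wells and 100% = unlabeled Bim-BH3 peptide control; higher means more loss of mP so more displacement of Bim peptide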
BCLXL inh = blocks human Bcl-xL binding to Bim BH3 peptide; Q07817; GST-Bcl-xL / FITC-Bim BH3 peptide fluorescence polarization; inhibition, % at 10.9 µM; actives 0.7% (n = 320,000);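 active means inhibition above the mean of all tested compounds plus 3 SD, cutoff set per campaign, cut at about 30% in these data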;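 further: 0% = DMSO wells and 100% = unlabeled Bim-BH3 peptide competitor; inhibitors lower millipolarization by displacing the labeled peptide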
An asterisk follows results filed as active; i = inactive; . = not tested or not shown.

SMILES	EBV gp42 block	eLon inh	GLD-1 TGE inh	MEX-5 binding	MCL1-BIM inh	BCLXL inh
CCC/C=N/NC(=O)C1COc2ccccc2O1 (stereo unspecified)	-16	6	9	3	2	98*
CN(C)c1ccc(/C=C(\C#N)C(=O)NCc2ccco2)cc1	-27	.	-46	-42*	-9	-10
CC1(OC(=O)C2CCCC2)C(=O)C=C2C=C(c3ccsc3)N(CC3CC3)C=C2C1=O (stereo unspecified)	-15	9	17	1	31	27
CCc1c(Cl)nc(N)nc1Nc1ccccc1C	.	-4	.	.	.	.
CC1=CC(=C2N=C(c3ccccc3)OC2=O)C=C(C)O1	-55	39*	2	-35*	3	11
Cc1nc2cc(C)c(C)cc2s1	-8	7	1	2	5	0
CCOC(=O)/C=C1/SCC(=O)N1CCOc1cccc(Br)c1	.	-5	.	.	.	.
Oc1c(N=Nc2ccc(F)cc2)ccc2ccccc12	.	-2	6	3	11	7
CCN(CC)c1ccc2cc(S(=O)(=O)c3ccc(Cl)cc3)c(=O)oc2c1	159*	-38	-28	-6	-12	-1
Oc1ccc(C2=CSC3=NCCN23)cc1O	.	7	-4	-30*	4	6
COc1ccc(Nc2nc(N3CCN(S(=O)(=O)N(C)C)CC3)nc3ccccc23)cc1	.	-2	2	-1	-1	5
Cc1ccc(S(=O)(=O)c2cc3c(=O)n4cccc(C)c4nc3n(Cc3ccncc3)c2=N)cc1	.	-6	4	-2	5	10
COC(=O)CCC(=O)OC1(C)C(=O)C2=CN(CC3CC3)C(c3ccc(OC)cc3)=CC2=C(Br)C1=O (stereo unspecified)	20	9	21	-18	35	33*
CN(C)c1ccc(N/C=C/C(=O)C(C)(C)C)cc1	-11	2	3	0	35	32*
CCOC(=O)C1=C(C)NC(=O)/C1=C\N(C)C	-10	-3	21	-3	31	38*
Clc1ccc(SCc2cn3ccccc3n2)cc1	-19	0	1	2	2	2
Cc1nc2ccccc2c2c(N)c3ccccc3n12	12	4	26	2	22	35*
O=C(NNS(=O)(=O)c1ccc(F)cc1)C1CCN(Cc2cccc(F)c2)CC1	-4	-8	-5	6	-8	-2
CCCCn1c(N)c(N(Cc2ccccc2OC)C(=O)c2cc(CC)c(C)s2)c(=O)[nH]c1=O	.	-6	4	.	-11	-8
CN(C)c1ccc(/C=C(\C#N)C(=O)Nc2nc3c(s2)CCN(Cc2ccccc2)C3)cc1	106*	i	-209	-15	-171	-99
CCOC(=O)c1cc(NC(=O)c2ccccc2)c(=O)oc1-c1ccccc1	-21	3	-3	1	5	0
CCCCCOc1ccc(NC2=CC(=O)CCC2)cc1	.	6	1	1	2	1
O=S(=O)(NNC(=S)Nc1ccc(S(=O)(=O)Nc2ncccn2)cc1)c1ccc(Br)cc1	.	12	0	-99*	-2	2
Cn1c(=O)c2c(C(=O)O)cc(-c3ccccc3)nc2n(Cc2ccccc2)c1=O	.	-1	22	-11	35	38*
N=c1c(S(=O)(=O)c2ccc(Br)cc2)cc2c(=O)n3ccccc3nc2n1C1CCCCC1	.	-8	-1	-45*	-1	2
SMILES	EBV gp42 block	eLon inh	GLD-1 TGE inh	MEX-5 binding	MCL1-BIM inh	BCLXL inh
C[C@H](CO)N1C[C@H](C)[C@@H](CN(C)S(=O)(=O)c2cccs2)Oc2ccc(NS(=O)(=O)c3ccc(F)cc3)cc2C1=O	.	2	7	.	.	.
CC(CN1C(C)CCCC1C)OC(=O)c1ccccc1F (stereo unspecified)	.	8	-5	2	-3	5
CCCCC1=CC2=CC(=O)C(C)(OC(=O)CC)C(=O)C2=CN1c1ccc(OC)cc1 (stereo unspecified)	-6	5	12	-3	4	10
COc1cccc(C(O)c2nc(-c3ccc4ccccc4c3)cs2)c1 (stereo unspecified)	.	7	.	.	.	.
CC(=O)c1ccc(NC(=O)CSc2ccsc2[N+](=O)[O-])cc1	51*	-12	.	-4	.	.
COc1ccc(C(=O)O/N=C(/c2cccs2)C(C)(C)C)cc1	-3	-2	138*	3	7	6
CCCC(C)C(=O)Nc1ccc(Cl)cn1 (stereo unspecified)	-16	-3	8	-1	3	162*
